Assay results as given in the supplement of paper PMC6411743.
± gives the standard deviation of the averaged measurements. Of roughly 6,200 targets only a part is listed; those with the largest changes were picked by preference.

Compound: Nc1ncnc2c1ncn2[C@@H]1O[C@H](COP(=O)(O)OP(=O)(O)NP(=O)(O)O)[C@@H](O)[C@H]1O [adenylyl imidodiphosphate]
Test: NP40-soluble protein abundance relative to vehicle (solubility fold change) (ratio); higher = more soluble protein in presence of AMP-PNP
How it was run: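 Values are fold changes against the detergent-processed vehicle, based on vsn-normalised intensities. Jurkat crude lysate was treated at eight concentrations from 0.1 to 10 mM (10 min at room temperature, then 3 min at 37 °C), solubilised with 0.8% NP40 and benzonase, ultracentrifuged and analysed by TMT-labelled LC-MS/MS over three independent experiments.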

UniProt Q6P6C2, sequence (Q6P6C2 whole entry, looked up): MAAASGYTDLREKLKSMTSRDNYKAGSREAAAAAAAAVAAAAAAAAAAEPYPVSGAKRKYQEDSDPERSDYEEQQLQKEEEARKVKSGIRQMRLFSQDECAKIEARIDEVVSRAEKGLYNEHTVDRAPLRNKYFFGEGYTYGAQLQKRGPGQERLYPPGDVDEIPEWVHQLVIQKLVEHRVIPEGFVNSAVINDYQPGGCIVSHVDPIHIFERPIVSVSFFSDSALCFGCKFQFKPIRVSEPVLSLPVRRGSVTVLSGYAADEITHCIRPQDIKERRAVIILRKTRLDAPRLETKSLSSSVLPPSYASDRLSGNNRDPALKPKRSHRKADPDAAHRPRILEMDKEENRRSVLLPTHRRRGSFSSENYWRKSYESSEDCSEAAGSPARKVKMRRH
UniProt Q8NI27, sequence (Q8NI27 whole entry): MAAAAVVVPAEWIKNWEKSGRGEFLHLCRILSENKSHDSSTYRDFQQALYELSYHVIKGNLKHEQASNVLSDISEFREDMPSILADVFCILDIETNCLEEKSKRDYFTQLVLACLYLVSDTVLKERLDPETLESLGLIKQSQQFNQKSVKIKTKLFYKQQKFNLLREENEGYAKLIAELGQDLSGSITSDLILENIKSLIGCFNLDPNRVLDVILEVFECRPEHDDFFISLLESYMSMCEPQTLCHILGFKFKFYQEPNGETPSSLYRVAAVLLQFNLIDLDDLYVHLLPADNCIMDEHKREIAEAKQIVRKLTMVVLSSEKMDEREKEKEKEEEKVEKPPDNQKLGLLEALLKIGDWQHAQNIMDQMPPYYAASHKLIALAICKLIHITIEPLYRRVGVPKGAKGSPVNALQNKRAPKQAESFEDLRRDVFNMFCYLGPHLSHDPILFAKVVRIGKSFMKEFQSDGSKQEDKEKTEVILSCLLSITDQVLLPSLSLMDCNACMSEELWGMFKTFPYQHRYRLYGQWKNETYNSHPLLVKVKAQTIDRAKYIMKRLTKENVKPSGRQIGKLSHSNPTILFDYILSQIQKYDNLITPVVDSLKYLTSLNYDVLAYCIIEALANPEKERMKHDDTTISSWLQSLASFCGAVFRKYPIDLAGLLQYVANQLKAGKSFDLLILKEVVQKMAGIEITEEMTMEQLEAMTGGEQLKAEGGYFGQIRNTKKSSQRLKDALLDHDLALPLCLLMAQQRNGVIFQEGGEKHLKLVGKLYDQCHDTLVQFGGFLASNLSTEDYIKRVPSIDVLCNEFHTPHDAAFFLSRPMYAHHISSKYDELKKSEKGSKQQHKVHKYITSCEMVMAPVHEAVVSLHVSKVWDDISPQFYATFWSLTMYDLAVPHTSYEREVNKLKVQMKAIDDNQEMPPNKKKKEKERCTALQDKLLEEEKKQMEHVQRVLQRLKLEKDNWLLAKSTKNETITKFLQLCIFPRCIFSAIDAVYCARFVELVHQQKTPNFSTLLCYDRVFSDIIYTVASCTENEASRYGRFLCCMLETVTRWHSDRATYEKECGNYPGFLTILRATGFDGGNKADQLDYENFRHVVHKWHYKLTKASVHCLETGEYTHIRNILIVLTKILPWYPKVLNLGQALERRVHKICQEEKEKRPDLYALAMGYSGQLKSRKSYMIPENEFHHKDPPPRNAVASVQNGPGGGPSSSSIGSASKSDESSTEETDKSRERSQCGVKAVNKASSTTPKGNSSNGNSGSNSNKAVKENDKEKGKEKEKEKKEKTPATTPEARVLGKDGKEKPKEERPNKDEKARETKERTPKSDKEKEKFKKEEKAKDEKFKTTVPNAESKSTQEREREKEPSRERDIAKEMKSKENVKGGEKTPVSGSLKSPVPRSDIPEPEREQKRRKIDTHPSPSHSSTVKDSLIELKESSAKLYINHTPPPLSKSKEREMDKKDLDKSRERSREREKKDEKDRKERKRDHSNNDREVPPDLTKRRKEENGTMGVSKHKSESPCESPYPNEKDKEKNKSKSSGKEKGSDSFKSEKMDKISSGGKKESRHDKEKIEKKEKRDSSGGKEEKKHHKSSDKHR
UniProt Q92576, sequence (Q92576 whole entry): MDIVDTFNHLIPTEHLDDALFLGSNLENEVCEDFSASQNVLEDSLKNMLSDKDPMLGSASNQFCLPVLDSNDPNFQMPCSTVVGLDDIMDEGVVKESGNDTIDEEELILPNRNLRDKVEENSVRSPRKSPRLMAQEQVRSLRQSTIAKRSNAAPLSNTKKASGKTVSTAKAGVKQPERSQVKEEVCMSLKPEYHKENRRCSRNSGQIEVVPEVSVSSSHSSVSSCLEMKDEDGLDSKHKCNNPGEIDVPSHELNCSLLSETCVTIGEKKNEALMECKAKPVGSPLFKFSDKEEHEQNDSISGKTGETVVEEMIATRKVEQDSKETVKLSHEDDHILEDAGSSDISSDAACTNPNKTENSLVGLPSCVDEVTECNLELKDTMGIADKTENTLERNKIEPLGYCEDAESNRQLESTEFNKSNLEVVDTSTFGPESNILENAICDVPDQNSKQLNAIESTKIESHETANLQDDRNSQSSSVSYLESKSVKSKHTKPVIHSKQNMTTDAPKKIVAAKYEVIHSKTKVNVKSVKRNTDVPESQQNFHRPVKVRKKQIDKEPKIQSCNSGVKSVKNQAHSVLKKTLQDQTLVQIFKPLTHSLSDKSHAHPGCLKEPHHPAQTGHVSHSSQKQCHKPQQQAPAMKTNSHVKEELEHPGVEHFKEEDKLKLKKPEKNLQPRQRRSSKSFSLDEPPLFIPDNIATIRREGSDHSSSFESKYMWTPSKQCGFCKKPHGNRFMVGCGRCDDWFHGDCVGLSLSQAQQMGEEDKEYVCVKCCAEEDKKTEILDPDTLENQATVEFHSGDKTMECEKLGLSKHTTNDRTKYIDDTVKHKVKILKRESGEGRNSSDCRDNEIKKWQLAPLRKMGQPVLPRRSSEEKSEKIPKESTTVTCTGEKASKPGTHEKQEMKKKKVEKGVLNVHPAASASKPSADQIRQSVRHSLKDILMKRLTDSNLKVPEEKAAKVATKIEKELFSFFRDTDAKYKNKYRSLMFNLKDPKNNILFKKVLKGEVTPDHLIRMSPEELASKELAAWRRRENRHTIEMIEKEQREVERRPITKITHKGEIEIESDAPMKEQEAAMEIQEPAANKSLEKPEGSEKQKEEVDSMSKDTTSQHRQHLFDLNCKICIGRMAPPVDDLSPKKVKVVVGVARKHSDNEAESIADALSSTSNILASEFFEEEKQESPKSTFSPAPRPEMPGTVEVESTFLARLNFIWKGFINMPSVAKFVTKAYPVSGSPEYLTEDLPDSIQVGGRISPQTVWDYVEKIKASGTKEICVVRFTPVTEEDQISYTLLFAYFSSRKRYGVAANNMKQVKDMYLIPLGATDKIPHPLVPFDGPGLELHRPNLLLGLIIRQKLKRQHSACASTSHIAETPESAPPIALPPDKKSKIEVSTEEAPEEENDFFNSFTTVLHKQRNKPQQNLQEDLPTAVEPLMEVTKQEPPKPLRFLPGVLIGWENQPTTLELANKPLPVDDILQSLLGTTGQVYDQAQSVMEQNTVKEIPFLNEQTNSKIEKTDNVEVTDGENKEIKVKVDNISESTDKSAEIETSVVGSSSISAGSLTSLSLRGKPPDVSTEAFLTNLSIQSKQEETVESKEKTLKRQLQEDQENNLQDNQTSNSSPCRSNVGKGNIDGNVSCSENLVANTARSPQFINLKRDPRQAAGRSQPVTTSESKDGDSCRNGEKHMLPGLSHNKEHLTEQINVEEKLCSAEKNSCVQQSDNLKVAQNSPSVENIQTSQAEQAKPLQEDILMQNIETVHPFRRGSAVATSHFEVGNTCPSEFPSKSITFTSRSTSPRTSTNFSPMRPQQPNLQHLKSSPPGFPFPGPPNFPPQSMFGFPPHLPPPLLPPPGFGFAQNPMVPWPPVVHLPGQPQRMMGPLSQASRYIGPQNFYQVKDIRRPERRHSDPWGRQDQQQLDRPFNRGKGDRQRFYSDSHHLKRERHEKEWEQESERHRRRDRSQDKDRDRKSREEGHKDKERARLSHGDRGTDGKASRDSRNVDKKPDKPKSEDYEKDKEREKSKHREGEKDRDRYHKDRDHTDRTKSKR
UniProt Q5QJE6, sequence (Q5QJE6 whole entry): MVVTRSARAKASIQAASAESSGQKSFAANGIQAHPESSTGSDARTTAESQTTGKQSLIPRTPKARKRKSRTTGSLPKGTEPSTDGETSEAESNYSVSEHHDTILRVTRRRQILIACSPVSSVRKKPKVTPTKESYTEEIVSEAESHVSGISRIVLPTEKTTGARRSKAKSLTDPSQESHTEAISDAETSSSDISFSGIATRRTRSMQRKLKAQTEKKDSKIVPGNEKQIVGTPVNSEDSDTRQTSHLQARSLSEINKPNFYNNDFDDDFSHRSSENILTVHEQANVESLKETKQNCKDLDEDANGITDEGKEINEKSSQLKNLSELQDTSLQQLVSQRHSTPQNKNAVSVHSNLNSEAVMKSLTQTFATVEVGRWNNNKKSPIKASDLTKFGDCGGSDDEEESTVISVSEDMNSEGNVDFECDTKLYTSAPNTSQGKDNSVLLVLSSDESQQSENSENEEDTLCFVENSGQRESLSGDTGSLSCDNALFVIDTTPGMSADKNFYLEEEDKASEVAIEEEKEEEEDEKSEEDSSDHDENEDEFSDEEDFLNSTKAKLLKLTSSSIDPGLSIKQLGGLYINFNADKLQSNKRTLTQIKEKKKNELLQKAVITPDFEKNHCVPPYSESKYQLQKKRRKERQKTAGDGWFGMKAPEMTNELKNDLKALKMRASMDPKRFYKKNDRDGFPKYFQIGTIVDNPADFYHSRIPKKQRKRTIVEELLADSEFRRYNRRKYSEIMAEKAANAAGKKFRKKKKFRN
UniProt Q13825, sequence (Q13825 whole entry): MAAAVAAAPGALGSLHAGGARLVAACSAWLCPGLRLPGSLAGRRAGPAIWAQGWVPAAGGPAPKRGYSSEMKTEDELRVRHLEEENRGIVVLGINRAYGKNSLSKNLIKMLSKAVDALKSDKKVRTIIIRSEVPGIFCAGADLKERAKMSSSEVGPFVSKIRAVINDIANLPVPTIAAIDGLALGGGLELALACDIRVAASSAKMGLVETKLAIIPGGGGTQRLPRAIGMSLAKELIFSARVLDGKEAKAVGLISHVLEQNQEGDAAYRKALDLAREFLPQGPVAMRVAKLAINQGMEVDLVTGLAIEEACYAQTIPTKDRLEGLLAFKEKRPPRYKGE

Target	NP40-soluble protein abundance (concentration: 1mM)	NP40-soluble protein abundance (concentration: 2mM)	NP40-soluble protein abundance (concentration: 4mM)	NP40-soluble protein abundance (concentration: 6mM)	NP40-soluble protein abundance (concentration: 8mM)	NP40-soluble protein abundance (concentration: 10mM)
UniProt Q92576|Q92576-2	1.046 ± 0.0099	1.09 ± 0.048	1.08 ± 0.008	1.08 ± 0.07	1.09 ± 0.04	1.11 ± 0.046
THOC2 (UniProt Q8NI27)	1.36 ± 0.16	1.46 ± 0.2	1.63 ± 0.29	1.87 ± 0.53	2.02 ± 0.6	2.15 ± 0.77
KBTBD7 (UniProt Q8WVZ9)	0.977 ± 0.014	0.9633 ± 0.004	0.959 ± 0.025	0.987 ± 0.01	1.03 ± 0.018	0.988 ± 0.03
EXOSC6 (UniProt Q5RKV6)	1.04 ± 0.032	1.03 ± 0.041	1.08 ± 0.018	1.12 ± 0.036	1.14 ± 0.052	1.14 ± 0.074
UniProt Q7Z7K6|Q7Z7K6-3	1.08 ± 0.068	1.153 ± 0.0086	1.3 ± 0.087	1.51 ± 0.12	1.72 ± 0.052	2.1 ± 0.13
CBLL1 (UniProt Q75N03)	1 ± 0.01	1.04 ± 0.022	1.03 ± 0.045	0.995 ± 0.015	0.976 ± 0.014	0.985 ± 0.016
UniProt Q13825|Q13825-2	0.995 ± 0.028	1.02 ± 0.025	1.04 ± 0.044	1.03 ± 0.015	1.04 ± 0.057	1.06 ± 0.025
UniProt Q5XUX1|Q5XUX1-3|Q5XUX1-2	0.986 ± 0.017	0.96 ± 0.042	0.976 ± 0.026	0.993 ± 0.021	0.982 ± 0.024	0.969 ± 0.028
DNTTIP2 (UniProt Q5QJE6)	1.1 ± 0.036	1.2 ± 0.022	1.27 ± 0.06	1.34 ± 0.083	1.4 ± 0.12	1.53 ± 0.16
UniProt Q6P6C2|Q6P6C2-1	1.15 ± 0.065	1.17 ± 0.036	1.22 ± 0.07	1.24 ± 0.13	1.3 ± 0.13	1.33 ± 0.11
UniProt Q16630-2|Q16630	1.067 ± 0.004	1.12 ± 0.043	1.149 ± 0.0081	1.22 ± 0.025	1.3 ± 0.017	1.51 ± 0.045
PSME4 (UniProt Q14997)	0.9678 ± 0.0088	0.905 ± 0.072	0.968 ± 0.045	0.884 ± 0.075	0.925 ± 0.11	0.884 ± 0.11
